{"source": "PubChem BioAssay AID1508600", "about": "(Functional Genomics Laboratory (NCATS/FGL), 2020)", "note": "The campaign covered roughly 53,000 sequences. About 3,700 (7%) were called active. Shown is part of a subset that was picked to be rich in actives. Values without a mark were called inactive.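 How the source made its calls: active means gene knockdowns whose robust z-score for IL-1 alpha signal is at least 2 or at most -2, so actives lie on both sides; inactive means the rest.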"}
{"assay": "Components of the Cytosolic LPS Sensing Pathway: Gene Identification via Genome-wide siRNA Screen", "settings": "RAW264.7 macrophages, IL-1a HTRF, actives lie on both sides, screened at 100 nM (by protocol), cells primed 5 h with Pam3CSK4 first", "source_text": "Non-canonical inflammasome activation by cytosolic LPS is a critical component of the host response to Gram-negative bacterial infection, however we lack a comprehensive understanding of the cellular processes that control this pathway. Here we describe a genome-wide siRNA screen to identify genes regulating the mouse macrophage IL-1 alpha response to cytosolic LPS.\nRAW264.7 cells were maintained in complete DMEM media, comprising DMEM with 4.5 g/L glucose, 10% FBS (Gemini Bio-Products, West Sacramento, CA), 2 mM Glutamine (Lonza) and 20 mM HEPES (Lonza), hereafter complete DMEM.\nThe RNAi screen was conducted in 384-well format using the Ambion Silencer Mouse Genome siRNA Library (#4391425), which consists of three unique, nonoverlapping, nonpooled siRNAs for each of 17,000 gene targets. siRNA reagents ([…]) were stamped into 384-well white flat-bottom microplates (Corning, 3570) using a Velocity11 VPrep liquid handling system (Agilent) integrated into a BioCel robotic platform (Agilent) in columns 1-22, leaving columns 23-24 empty for negative (Ambion, Negative control #1) and positive (mouse Casp4) controls, respectively. The median value of each plate's negative control column was used to normalize sample wells, and the positive control was used to assess transfection efficiency and assay performance.\nLipofectamine RNAiMAX Transfection Reagent ([…]; Invitrogen) was added in […] serum-free, antibiotic-free media to plate wells using a Thermo Scientific Matrix WellMate and Microplate Stacker. Plates were incubated for 45 min at room temperature to allow for the sufficient formation of siRNA-lipid complexes. Cells were seeded at a density of 1x10^4 cells per well in 20 microL media containing 20% (vol/vol) FBS without antibiotics. The final concentration of siRNA in each well was 100 nM. Cells were cultured for 48h at 37 degrees C in 5% CO2 before addition of […] of TLR ligand Pam3CSK4 for 5 hours. The medium was then removed, replaced with […] growth media and cell were transfected with […] of LipidA and TransIT-TKO (Mirus) for 24 hour. At the end of the LipidA treatment, […] of supernatant was transferred to a 384 Greiner Bio-one non-binding low volume plate and […] of IL-1a HTRF reagent (Cisbio, 62MIL1APEH) was added and incubated at room temperature overnight. The plates were read on an EnVision plate reader (PerkinElmer). Cell viability was measured by adding 20ul Cell Titer Glo to the original plate and running a luminescence read on the EnVision. The quantified IL-1a signal for each siRNA gene-targeted well was divided by the median of the negative control wells and multiplied by 100 to achieve a negative control normalized value for each well/siRNA. This normalized value was then used to generate a robust z-score by first taking the log of each value and then by subtracting the median and dividing by the […]."}
{"sequence": "CCUAGGUGUCACCAUGAACTT against Ssx9", "z-score": "2.02 (active)"}
{"sequence": "GUUUCCUUGUGCUAAUGUUTT against Olfr1199", "z-score": 1.15}
{"sequence": "GGUCAUGAAAAAUGACAGCTT against Klra2", "z-score": 0.126}
{"sequence": "GGAAAACCUACCGAAGUUATT against Irf3", "z-score": "2.79 (active)"}
{"sequence": "CCUGGUUUACAUGUACGGGTT against Tap2", "z-score": 0.494}
{"sequence": "GGUUGACUCUACAAAAUACTT against Muc5b", "z-score": -0.656}
{"sequence": "GGUCAGGUCUUUUUAUACATT against Zfp354a", "z-score": "2.56 (active)"}
{"sequence": "CCACACUUUUCAGUAUAAUTT against Lin54", "z-score": 0.897}
{"sequence": "GGCAACUUCAAGUCCAUAUTT against Pnma3", "z-score": "3.18 (active)"}
{"sequence": "GGCGAUCUUUGGAAUUAGATT against Ing3", "z-score": 0.209}
{"sequence": "CGGCAGAUUGCUGCUUUGATT against Vmn2r122", "z-score": "2.73 (active)"}
{"sequence": "GGUCUUCUCCGAGUACUUUTT against Ap1m1", "z-score": "4.38 (active)"}
{"sequence": "CCGAGUCCAGAACACUCUUTT against Aff2", "z-score": -0.616}
{"sequence": "GGUAUUAUGACCAGAUUAUTT against Plxnb3", "z-score": 0.736}
{"sequence": "GGAUGUUGGUACUUUUUGATT against Pwp1", "z-score": -0.254}
{"sequence": "GGAGGAAAUAUGUUAACUATT against Atp6ap2", "z-score": 1.22}
{"sequence": "GCUACAUGAUGUUCAUACUTT against Srpx", "z-score": 0.38}
{"sequence": "GGUUACAUGGAUUGAAGCUTT against Scrn3", "z-score": 0.183}
{"sequence": "GCACCAAUUCCCUAACUGGTT against Fam102a", "z-score": 0.244}
{"sequence": "CUCUAUCUCAUUGCAGUCCTT against Olfr671", "z-score": -0.0809}
{"sequence": "CCGACAUCCUUGAUACGUUTT against Vps35l", "z-score": "-2.12 (active)"}
{"sequence": "GGAUUCCUGUUAAAAGUCUTT against Azin1", "z-score": -0.152}
{"sequence": "UUUACUCUCAUGGUAACCUTT against Olfr798", "z-score": -0.386}
{"sequence": "GGCCAGAACUGUUCCAAUUTT against Cilp", "z-score": 1.15}
{"sequence": "GGUCACUAUCUCUGAUUUCTT against Bpifb2", "z-score": -1.38}
{"sequence": "GGUUUUGUAGGAGUCUCUCTT against Vmn1r54", "z-score": 0.247}
{"sequence": "GCCUUCUUAAGCUCUGAGCTT against Dhrs13", "z-score": "-2.97 (active)"}
{"sequence": "GGUGGAUGUUCGCAUGAUUTT against Ip6k1", "z-score": -1.2}
{"sequence": "CCCAGUAUCAGACUAUCAUTT against Inpp4a", "z-score": -0.178}
{"sequence": "GGAAUGACAAGAUUAUUGUTT against Ercc3", "z-score": 0.157}
{"sequence": "GCUGAUGUAAGUAUUCUAGTT against Pdcl", "z-score": 0.1}
{"sequence": "AGACCUUGAGAACAUUCUUTT against Nkx2-6", "z-score": 0.925}
{"sequence": "GGCUGUCAAAACAGUGCUCTT against Hmgcs2", "z-score": 1.45}
{"sequence": "GGUUUCAAACUCUUGUAAUTT against Pgrmc1", "z-score": -0.139}
{"sequence": "GCAAAGGCCAAAUAUGAGGTT against Dbil5", "z-score": "-2.71 (active)"}
{"sequence": "CCCUAUUUGACAAAUUCCUTT against Cdo1", "z-score": 0.245}
{"sequence": "GGCCGAUUCCAUUGUACAGTT against Fam177a", "z-score": "3.54 (active)"}
{"sequence": "GCGAACCCUAAGUAAGAAGTT against U2surp", "z-score": -0.989}
{"sequence": "GGCUGUUCAAAAAUUUCGGTT against Sox17", "z-score": -0.261}
{"sequence": "GGAGGUGAAGCUCAUUGUCTT against Ildr1", "z-score": -0.165}
{"sequence": "GCCGGAUUGAGAUCUCUAUTT against 1500015L24Rik", "z-score": 0.734}
{"sequence": "GGACUACUCCAGAAAGCUUTT against Wdfy3", "z-score": -0.0605}
{"sequence": "UGGACUUGCUUCUCACAUCTT against Olfr694", "z-score": "-2.22 (active)"}
{"sequence": "GCUGGGUUGCUGAUUUUUGTT against Arl5a", "z-score": -0.881}
{"sequence": "GGCUGGAUACUCAGUGCUATT against Abhd16b", "z-score": "6.41 (active)"}
{"sequence": "GGGAGAUCUCCAACACCAATT against Dipk1b", "z-score": -1.02}
{"sequence": "AUAAGGAUGUCCAUCUUGCTT against Olfr884", "z-score": -1.17}
{"sequence": "CCUUAUGCAUGACUUGAGUTT against Exoc4", "z-score": -0.2}
{"sequence": "GGAUCAAUGAUACAACUGATT against Il1r1", "z-score": -0.976}
{"sequence": "GGCAGGAGAUGGUAACUGCTT against Phc2", "z-score": 1.08}
{"sequence": "GGAAGGAGGACAGAGGAAUTT against Tmem19", "z-score": "2.34 (active)"}
{"sequence": "CGAGAUGAAAUAUACAGAUTT against Trat1", "z-score": 1.12}
{"sequence": "GGGAAUCUUUAUCAGUGAGTT against Insc", "z-score": 0.429}
{"sequence": "CCUAAUUUGAUCCUUCGAATT against Zfp672", "z-score": -0.947}
{"sequence": "GGUAAUAACCCUUAAUAAGTT against Akirin2", "z-score": 0.572}
{"sequence": "CCAUAAAUGAGUCUUCAUUTT against Bnip5", "z-score": -0.0535}
{"sequence": "CGAAAAAGGGCUUUUAACUTT against Ndufs1", "z-score": 0.757}
{"sequence": "GGAAAAAAACUUGCUGGAUTT against Ppp3ca", "z-score": -0.681}
{"sequence": "UGUUACUGGACUCUCCACATT against Olfr320", "z-score": 0.372}
{"sequence": "GGAGAUCACAGCAAUCCGATT against Ccna1", "z-score": -1.01}
{"sequence": "UUCUAAUUGUCACUUGGUGTT against Olfr1474", "z-score": -0.133}
{"sequence": "GGUAGACGGAAUCUAUUUATT against Kcnj15", "z-score": -1.31}
{"sequence": "GGUGGAGCAGAUGAAGAACTT against Hspbp1", "z-score": 0.447}
{"sequence": "GGAUAAUUCACAGUUCAAATT against Tlk1", "z-score": 1.14}
{"sequence": "GGAUUUUGCCUAAAAUACATT against Sephs1", "z-score": 0.179}
{"sequence": "GCACGAGAGUCUGAAGGAUTT against Mns1", "z-score": -0.2}
{"sequence": "GGUUUUACUGUAGACCUUUTT against Hnrnpa1", "z-score": 0.542}
{"sequence": "GGUAGAGGUUAUAUAGGCATT against Ms4a6d", "z-score": 0.282}
{"sequence": "CGAAGUGGUCAAGUUCUCUTT against Fbxo17", "z-score": "-2.09 (active)"}
